Cdc42 wt GTP = human Cdc42 wildtype GTP binding change, either direction; P60953; GST-Cdc42 beads, Bodipy-GTP binding, flow cytometry; actives lie on both sides; percent activity (GTP binding), % at 10 µM; hit rate 0.2% among 190,000; AID 761;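 active means percent activity GTP binding at least 20 points away from the 100% baseline, either down as inhibitor or up as activator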;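 further: median bead fluorescence of bound Bodipy-FL-GTP at 100 nM; 0% = excess unlabeled GTP control and 100% = no compound control; below 100% means less GTP binding so inhibitor and above means activator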
Target sequence (P60953 whole entry, looked up): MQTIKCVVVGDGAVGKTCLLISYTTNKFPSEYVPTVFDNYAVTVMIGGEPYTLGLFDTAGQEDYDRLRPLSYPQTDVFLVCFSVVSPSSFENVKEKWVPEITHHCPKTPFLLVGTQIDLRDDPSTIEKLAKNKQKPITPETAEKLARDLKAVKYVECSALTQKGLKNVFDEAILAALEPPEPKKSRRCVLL
Rac1 wt GTP bind = human Rac1 wildtype GTP binding, inhibitors and activators | GST-Rac1 beads, fluorescent GTP binding, flow cytometry; actives lie on both sides; 0 = cold GTP competed, 100 = untreated | GTP binding activity (% of control), % at 10 µM | hit rate 0.27% among 190,000 | AID 757;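 active means GTP binding activity at least 20 points away from the 100% control level, either lower or higher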
Rab2 wt GTP = changes GTP binding to wildtype dog Rab2A, up or down; GST-Rab2 wt beads, Bodipy-GTP binding, flow cytometry; hit rate 0.19% among 190,000; GTP binding activity, % at 10 µM; P61105; AID 760;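 active means GTP binding activity at least 20 points away from 100%, either lowered or raised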;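 further: 0% = beads with excess unlabeled GTP and 100% = no-compound control corrected for plate trend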
HRas wt GTP = changes GTP binding to wildtype human HRas. GST-Ras wt beads, Bodipy-FL-GTP binding, flow cytometry; actives lie on both sides. hit rate 0.14% among 190,000. AID 759. P01112. GTP binding activity, % at 10 µM;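 active means GTP binding activity at least 20% away from the 100% baseline, either lowered as inhibitor or raised as activator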;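 further: 0% = unlabeled GTP competition control and 100% = no-compound control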
Target sequence (P01112 whole entry, looked up): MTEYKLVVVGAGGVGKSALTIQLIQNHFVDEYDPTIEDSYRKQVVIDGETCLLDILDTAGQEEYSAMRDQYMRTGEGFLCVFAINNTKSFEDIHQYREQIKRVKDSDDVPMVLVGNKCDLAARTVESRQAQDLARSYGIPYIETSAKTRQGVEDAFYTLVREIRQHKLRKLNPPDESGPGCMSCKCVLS
Rab7 wt modul = dog Rab7 wildtype GTP binding, inhibitors and activators; GST-Rab7 beads, fluorescent GTP binding, flow cytometry; actives lie on both sides; untreated = 100%, excess cold GTP = 0%; GTP binding activity (percent of control), % at 10 µM; hit rate 0.055% among 190,000; AID 758;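 active means fluorescent GTP binding to Rab7 beads changed by at least 20 points from the 100% baseline, either direction, mostly lower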;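 further: median green fluorescence of bound Bodipy-FL-GTP per Rab7 bead population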
Rac1 act GTP bind = human Rac1 activated mutant GTP binding change | P63000 | GST-Rac1 activated beads, fluorescent GTP binding, flow cytometry; actives lie on both sides; 100% means binding = to untreated wells | percent activity (GTP binding), % at 10 µM | hit rate 0.11% among 190,000;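 active means GTP binding at least 20 percentage points away from the 100% baseline, in either direction, so actives lie on both sides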
Starred values were filed as active, the others as inactive; [ ] = remark or other dose. Hits are enriched below; roughly 0.37% of the tested compounds scored in any of these assays.

SMILES	Cdc42 wt GTP	Rac1 wt GTP bind	Rab2 wt GTP	HRas wt GTP	Rab7 wt modul	Rac1 act GTP bind
COc1ccc(-n2cc(-c3ccccc3)c3c(=O)[nH]cnc32)cc1	110.0	121.0*[activator]	106.0	108.0	104.0	104.0
CCN(CC)C(=O)c1ccccc1NC(=O)c1ccccc1C	100.0	103.0	102.0	102.0	108.0	94.0
Clc1ccccc1-c1ccc(/C=N/Nc2nncc(-c3ccccc3)n2)o1	84.0	79.0*	85.0	91.0	97.0	86.0
O=c1c2ccccc2nc2ccc(NCc3ccco3)nn12	87.0	93.0	79.0*	82.0	93.0	92.0
O=C(O)/C=C\C(=O)Nc1cccc(C(=O)Nc2cccc(O)c2)c1	85.0	76.0*	83.0	87.0	95.0	89.0
CCC(C)C(NC(=O)c1ccccc1NC(=O)c1ccco1)C(=O)O (stereo unspecified)	101.0	101.0	100.0	99.0	99.0	98.0
COc1cc(/C=C2/C(C)=C(C#N)c3nc(N)c(C#N)c(C)c32)ccc1OCC(=O)O	80.0	87.0	81.0	85.0	87.0	80.0
COc1ccc(-c2c3c(nc4sc5c(=O)[nH]c(C)nc5c24)CCC3)cc1	81.0	76.0*	76.0*	81.0	87.0	89.0
CCOCCCn1c(SCC(=O)Nc2ccc(C(N)=O)cc2)nc2ccccc2c1=O	102.0	99.0	108.0	104.0	108.0	97.0
N#Cc1c2c(c(-c3ccccc3Cl)[nH]c1=S)CCCC2	79.0*	80.0	86.0	85.0	91.0	80.0
Cc1ccc(-c2cn3cccc(C)c3n2)cc1	109.0	108.0	118.0	112.0	120.0*[activator]	107.0
CCOC(=O)c1c2c3c(c(Cl)ccc3[nH]c1=O)C(=O)c1ccccc1-2	41.0*	45.0*	44.0*	44.0*	88.0	65.0*
Nc1nonc1-c1nc2ccccc2n1CC(=O)N/N=C/c1ccc(-c2ccccc2C(=O)O)o1	85.0	77.0*	82.0	84.0	86.0	86.0
CCCCNC(=O)C1CCN(S(=O)(=O)c2c(C)noc2/C=C\c2ccc(OC)cc2)CC1	105.0	105.0	102.0	101.0	99.0	100.0
COCCNc1nnnc2c1sc1nc(N3CCOCC3)c3c(c12)CCCC3	81.0	73.0*	83.0	82.0	95.0	88.0
CN1CCN(Cc2nc3ccccc3c(=O)n2Cc2nc(-c3ccccc3F)cs2)CC1	98.0	101.0	96.0	96.0	97.0	100.0
O=C(O)c1ccccc1Sc1ncnc2sc3c(c12)CCC3	129.0*[activator]	123.0*[activator]	124.0*[activator]	121.0*[activator]	107.0	123.0*[activator]
COc1cccc(-c2cc(C(F)(F)F)c(C#N)c(=O)[nH]2)c1	81.0	80.0	78.0*	83.0	85.0	77.0*
CCN(CC)C(=S)SCC(=O)Nc1nc(=O)c2ccccc2s1	94.0	99.0	95.0	96.0	93.0	96.0
COc1cc2c(cc1OC)-c1cc(NCc3ccccn3)nc(=O)n1CC2	79.0*	83.0	80.0	79.0*	87.0	84.0
Cc1ccccc1NC(=O)C1CCCN1S(=O)(=O)c1cccc2cccnc12 (stereo unspecified)	117.0	128.0*[activator]	113.0	113.0	109.0	111.0
CCOC(=O)C1=NN(C(=O)c2ccc(OC)cc2)C(O)(c2ccc(Cl)cc2)C1 (stereo unspecified)	100.0	99.0	96.0	98.0	95.0	98.0
COc1cc(/C=C2/SC(=Nc3ccc(O)cc3)NC2=O)cc(OC)c1O	69.0*	59.0*	70.0*	74.0*	86.0	79.0*
CCCCN1C(=O)C(NC(=O)C2CC2)(C(F)(F)F)C2=C1CC(C)(C)CC2=O (stereo unspecified)	102.0	102.0	101.0	100.0	100.0	100.0
Cc1cc2nc3c(=O)n(C4CCCCC4)c(=O)[nH]c3nc2cc1N	79.0*	74.0*	73.0*	76.0*	93.0	87.0
SMILES	Cdc42 wt GTP	Rac1 wt GTP bind	Rab2 wt GTP	HRas wt GTP	Rab7 wt modul	Rac1 act GTP bind
COc1ccc(C(=O)CSc2ccc3nnc(-c4cccnc4)n3n2)cc1	92.0	88.0	95.0	98.0	101.0	96.0
Cc1ccc(-c2nnc(SCC(=O)Nc3nccs3)n2N)cc1	98.0	101.0	98.0	98.0	98.0	95.0
CC(=O)OC(C(=O)NC1CCCCC1)c1ccc(Cl)c(Cl)c1 (stereo unspecified)	35.0*	29.0*	33.0*	35.0*	22.0*	31.0*
CC(C)C(c1nnnn1Cc1ccc2c(c1)OCO2)N1CCN(C)CC1 (stereo unspecified)	101.0	103.0	101.0	102.0	91.0	103.0
COC(=O)c1ccc(/C=N/Nc2nc(-c3ccc(Cl)cc3Cl)cs2)cc1	127.0*[activator]	130.0*[activator]	123.0*[activator]	121.0*[activator]	124.0*[activator]	119.0
COc1cc2ccccc2cc1C(=O)NC(=S)Nc1cccc(C(=O)O)c1	75.0*	81.0	75.0*	76.0*	85.0	80.0
COc1cc(/C=N/NC(=O)Nc2cccc3nsnc23)cc(OC)c1OC	56.0*	76.0*	59.0*	58.0*	80.0	75.0*
COc1ccc(C(=O)Nc2nc3ccccc3[nH]2)cc1S(=O)(=O)N1CCOCC1	78.0*	82.0	77.0*	80.0	82.0	90.0
CCOC(=O)c1ccccc1NC(=O)Cn1c(-c2nonc2N)nc2ccccc21	99.0	103.0	100.0	100.0	104.0	98.0
COc1ccc2nc(-n3c(O)c(C4=c5ccccc5=NC4=O)[nH]c3=S)sc2c1	93.0	92.0	89.0	91.0	94.0	91.0
Cc1c(C(=O)N2CCc3ccccc3C2)oc2ccc(S(=O)(=O)N3CCCCCC3)cc12	105.0	131.0*[activator]	112.0	111.0	108.0	108.0
O=C(O)c1ccccc1OCCOc1ccccc1	138.0*[activator]	157.0*[activator]	130.0*[activator]	123.0*[activator]	123.0*[activator]	132.0*[activator]
O=c1c2ccc([N+](=O)[O-])cc2ncn1CCOc1ccccc1	84.0	76.0*	79.0*	81.0	95.0	87.0
Cc1cccn2cc(-c3ccc(Cl)cc3)nc12	91.0	93.0	93.0	91.0	93.0	93.0
O=[N+]([O-])c1ccc(/C=N/N=C/c2ccc([N+](=O)[O-])o2)o1	92.0	95.0	91.0	91.0	91.0	90.0
O=C(NCc1cccs1)c1cccn2c(=O)c3sccc3nc12	63.0*	55.0*	63.0*	66.0*	92.0	77.0*
O=c1cc(N2CCc3ccccc3C2)[nH]c(=O)n1-c1ccc(Cl)cc1	102.0	121.0*[activator]	104.0	102.0	101.0	103.0
Cc1ccc(C(=O)Nc2ncc(Cc3ccc(SC(F)F)cc3)s2)cc1	99.0	99.0	101.0	97.0	96.0	97.0
